According to the OligoGym collection:

molecular target: ZNF384; assay: pooled miR-30 sensor sort-seq; sequence = guide strand; details: shRNA
Further: reference of the scale not given here.

Row | Sequence | sensor-assay potency score (higher = more potent)
1 | TTTATCTTTGTTGTGTTGCCGT | 0.173
2 | TTGGACTCTGTGTCCATACTGA | -0.198
3 | ATAAGGGTCATTCATCTCGGGC | -1.42
4 | ATTTGTATGGTCTATCACCAGT | -0.958
5 | TTGAGCTTGAGCCTGGGCCTGG | -0.952
6 | ATCTTGTTGATGAACATTGTGT | -0.823
7 | TTGATGAACATTGTGTTCTCGA | 0.78

molecular target: ZNF428; assay: as above; details: shRNA

Row | Sequence | sensor-assay potency score (higher = more potent)
8 | ATATTCAGGATCGTCAGTGGTC | -0.14
9 | TGAATCAGAGGAATGCTCGGGG | 0.32
10 | TCATCATCTTCTTCCAAGCTGG | -0.45
11 | TTCTTCCTCTTCGGAGTCCGGC | -1.03
12 | AGAGAGTGTATTCTGAATCAGA | -1.95
13 | TCATCTTCTTCCAAGCTGGCGT | -0.345
14 | TAAGACAACACAGACCGGCAGT | 0.279
15 | TCTAAGACAACACAGACCGGCA | -0.807
16 | TCTGAGAGAGTGTATTCTGAAT | -1.43
17 | TTCTAAGACAACACAGACCGGC | 0.28
18 | TTCCTCTTCGGAGTCCGGCTCT | -0.361
19 | TCACCTTGTAGCCAGGATCATA | -1.68

molecular target: ZNF471; assay: as above; details: shRNA

Row | Sequence | sensor-assay potency score (higher = more potent)
20 | TTAAGGATAACTTTCTTCTGAA | -0.561
21 | TTTCTTGTGTTTTATTACCATA | -1.3
22 | TACTCTTTGATGCTGAGTGAGT | -0.705
23 | TAACTTTCTTCTGAACGCCTTC | -0.31
24 | TTGATGTTGAGTAAGATTGGAA | -0.353
25 | TTCTCTGATGTACAGTACGGGA | -1.32
26 | TGTGACATCTCTGATGTCGAGC | -0.679
27 | TTTGCCAGTGTGACATCTCTGA | -0.159
28 | TAAACATCTCATGACTTCCCAT | -0.174
29 | TTCTCCAACATCATACTCCTGT | 0.565

molecular target: ZNF480; assay: as above; details: shRNA

Row | Sequence | sensor-assay potency score (higher = more potent)
30 | TTGATGTTTAGTAAGGCTGGAA | -0.447
31 | TTCATCTGGAAATAGCTCCAGT | 0.626
32 | TTTCTGATGTCGTACAAGGAGC | -1.17
33 | TTGAATTGTAACTAAAAACCTT | -0.157
34 | TAACTTGTGTCTGAATGCCTTG | -0.708
35 | TGAATTGTAACTAAAAACCTTG | -0.76
36 | TTTCAACTTGATTACATCCATT | -1.17
37 | TTAGTGATAACTTGTGTCTGAA | -0.0434
38 | TTCTCTAAGGTGTACTTTCTGT | -0.808
39 | TAATTGGTTTGTCTTCTGCATT | -1.51
